# Shown is part of a subset that was picked to be rich in the strongest signals.
# B1: PV12658A-bvu-496-32-496 (Bacteroides vulgatus) (protein)
# chain: DLDGAITTPAAVELALNGIYYSLPGNGFNVIFPTVSGSFKAGTMWRQEIVSAGNAVYYSERMLPTLSFSDATEWDADYAVIKNANFLETACNRMSDGEFSGNRRAEVLGEIAYLRALAYFNILVRYCEFWDMNSEYGVVMRNEAPSVSNALKARSSVADSYQYILDQLEIAIEKAPDWKKLSQASKEAAKALKARVLLYAGKYTEAVAAVNDAIDTNSPLPEANYGDVFDKFSTTKEILFARVFDQKDATNTSTRQQCYGNSPTKKQGYWGPTNEYVELVGDDPRADAIFSKVDSLMDSRSSAVAYNLKSVKKLLNDANDMPVIFSRVSELYLIKAEALYRSGASISEAYAPIRKLRERAGAEIILPANNEELETAIFNEWMLELSFENWHEWFAMIRFAGYTEKPDFTRLLALNKTLREALEKEYEKSEAQGDNYYQRIIDRRIDAIPSSEISSNLECKQNPGY
# Assays:
# Assay in all cases: glycan array binding signal (z-score within array); higher = stronger binding
# Settings in all cases: glycan notation: IUPAC condensed, linker removed
# [1] = target: Fuc(a1-2)Gal(b1-4)Glc6S
# How it was run: (§1)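 The Consortium for Functional Glycomics database supplied 3228 glycan arrays, of which those lacking an available protein sequence were dropped. The binding signal, a within-array Z-score, was averaged across arrays of the same protein sequence and across linkers. Negative scores can be read as non-binding.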
# [2] = target: Fuc(a1-2)Gal(b1-4)GlcNAc(b1-2)Man
# How it was run: as §1
# [3] = target: Fuc(a1-2)Gal(b1-4)GlcNAc(b1-2)Man(a1-3)[Fuc(a1-2)Gal(b1-4)GlcNAc(b1-2)Man(a1-6)]Man(b1-4)GlcNAc(b1-4)[Fuc(a1-6)]GlcNAc
# How it was run: as §1
# [4] = target: Fuc(a1-2)[Gal(a1-3)]Gal(b1-3)GlcNAc(b1-2)Man(a1-3)[Fuc(a1-2)[Gal(a1-3)]Gal(b1-3)GlcNAc(b1-2)Man(a1-6)]Man(b1-4)GlcNAc(b1-4)GlcNAc
# How it was run: as §1
# [5] = target: Fuc(a1-2)[GalNAc(a1-3)]Gal(b1-4)GlcNAc
# How it was run: as §1
# [6] = target: Fuc(a1-2)[GalNAc(a1-3)]Gal(b1-4)GlcNAc(b1-3)Gal(b1-4)GlcNAc(b1-3)Gal(b1-4)GlcNAc
# How it was run: as §1
# [7] = target: Gal(a1-3)Gal(b1-3)GlcNAc
# How it was run: as §1
# [8] = target: Gal(a1-3)Gal(b1-3)GlcNAc(b1-3)GalNAc
# How it was run: as §1
# [9] = target: Gal(a1-3)Gal(b1-4)GlcNAc(b1-2)Man(a1-3)[Gal(a1-3)Gal(b1-4)GlcNAc(b1-2)Man(a1-6)]Man(b1-4)GlcNAc(b1-4)GlcNAc
# How it was run: as §1
# [10] = target: Gal(a1-3)Gal(b1-4)[Fuc(a1-3)]GlcNAc(b1-2)Man(a1-3)[Gal(a1-3)Gal(b1-4)[Fuc(a1-3)]GlcNAc(b1-2)Man(a1-6)]Man(b1-4)GlcNAc(b1-4)GlcNAc
# How it was run: as §1
# [11] = target: Gal(a1-3)[Gal(a1-4)]Gal(b1-4)GlcNAc
# How it was run: as §1
# [12] = target: Gal(a1-4)Gal(b1-4)GlcNAc(b1-2)Man(a1-3)[Gal(a1-4)Gal(b1-4)GlcNAc(b1-2)Man(a1-6)]Man(b1-4)GlcNAc(b1-4)GlcNAc
# How it was run: as §1
# [13] = target: Gal(b1-2)Gal
# How it was run: as §1
# [14] = target: Gal(b1-3)GalNAc(b1-4)Gal(b1-4)Glc
# How it was run: as §1
# [15] = target: Gal(b1-3)GlcNAc
# How it was run: as §1
# [16] = target: Gal(b1-3)GlcNAc(b1-3)Gal(b1-4)GlcNAc(b1-2)[Gal(b1-3)GlcNAc(b1-3)Gal(b1-4)GlcNAc(b1-6)]Man(a1-6)[Gal(b1-3)GlcNAc(b1-3)Gal(b1-4)GlcNAc(b1-2)Man(a1-3)]Man(b1-4)GlcNAc(b1-4)[Fuc(a1-6)]GlcNAc
# How it was run: as §1
# [17] = target: Gal(b1-3)GlcNAc(b1-3)Gal(b1-4)[Fuc(a1-3)]GlcNAc
# How it was run: as §1
# [18] = target: Gal(b1-4)GlcNAc
# How it was run: as §1
# [19] = target: Gal(b1-4)GlcNAc(b1-3)Gal(b1-3)GlcNAc
# How it was run: as §1
# [20] = target: Gal(b1-4)GlcNAc(b1-3)Gal(b1-4)Glc
# How it was run: as §1
# [21] = target: Gal(b1-4)GlcNAc(b1-3)Gal(b1-4)GlcNAc(b1-3)Gal(b1-4)GlcNAc(b1-3)Gal(b1-4)GlcNAc(b1-2)Man(a1-3)[Gal(b1-4)GlcNAc(b1-3)Gal(b1-4)GlcNAc(b1-3)Gal(b1-4)GlcNAc(b1-3)Gal(b1-4)GlcNAc(b1-2)Man(a1-6)]Man(b1-4)GlcNAc(b1-4)GlcNAc
# How it was run: as §1
# [22] = target: Gal(b1-4)GlcNAc(b1-3)Gal(b1-4)GlcNAc(b1-3)GalNAc
# How it was run: as §1
# [23] = target: Gal(b1-4)GlcNAc(b1-3)[Gal(b1-4)GlcNAc(b1-6)]Gal(b1-4)GlcNAc
# How it was run: as §1
# [24] = target: Gal(b1-4)GlcNAc(b1-6)GalNAc
# How it was run: as §1
# [25] = target: GalNAc(a1-3)GalNAc(b1-3)Gal(a1-4)Gal(b1-4)GlcNAc
# How it was run: as §1
# [26] = target: GalNAc(b1-3)Gal(a1-4)Gal(b1-4)GlcNAc
# How it was run: as §1
# [27] = target: GalNAc(b1-4)Gal(b1-4)Glc
# How it was run: as §1
# [28] = target: GalNAc6S(b1-4)GlcNAc
# How it was run: as §1
# [29] = target: GlcNAc(a1-3)Gal(b1-4)GlcNAc
# How it was run: as §1
# [30] = target: GlcNAc(b1-2)Gal(b1-3)GalNAc
# How it was run: as §1
# [31] = target: GlcNAc(b1-3)Gal(b1-4)GlcNAc(b1-3)Gal(b1-4)GlcNAc(b1-3)Gal(b1-4)GlcNAc(b1-3)Gal(b1-4)GlcNAc(b1-2)Man(a1-3)[GlcNAc(b1-3)Gal(b1-4)GlcNAc(b1-3)Gal(b1-4)GlcNAc(b1-3)Gal(b1-4)GlcNAc(b1-3)Gal(b1-4)GlcNAc(b1-2)Man(a1-6)]Man(b1-4)GlcNAc(b1-4)GlcNAc
# How it was run: as §1
# [32] = target: GlcNAc(b1-3)Gal(b1-4)GlcNAc(b1-3)Gal(b1-4)GlcNAc(b1-3)GalNAc
# How it was run: as §1
# [33] = target: GlcNAc(b1-4)Gal(b1-4)GlcNAc
# How it was run: as §1
# [34] = target: GlcNAc(b1-4)GlcNAc(b1-4)GlcNAc(b1-4)GlcNAc(b1-4)GlcNAc
# How it was run: as §1
# [35] = target: Man(a1-3)[Man(a1-6)]Man(a1-6)[Man(a1-3)]Man(b1-4)GlcNAc(b1-4)GlcNAc
# How it was run: as §1
# [36] = target: Neu5Ac(a2-3)Gal(b1-3)GalNAc
# How it was run: as §1
# [37] = target: Neu5Ac(a2-3)Gal(b1-3)GlcNAc(b1-2)Man(a1-3)[GlcNAc(b1-4)][Neu5Ac(a2-3)Gal(b1-3)GlcNAc(b1-2)Man(a1-6)]Man(b1-4)GlcNAc(b1-4)GlcNAc
# How it was run: as §1
# [38] = target: Neu5Ac(a2-3)Gal(b1-3)[Fuc(a1-4)]GlcNAc(b1-3)Gal(b1-3)[Fuc(a1-4)]GlcNAc
# How it was run: as §1
# [39] = target: Neu5Ac(a2-3)Gal(b1-4)GlcNAc(b1-2)Man
# How it was run: as §1
# [40] = target: Neu5Ac(a2-3)Gal(b1-4)GlcNAc(b1-3)Gal(b1-4)GlcNAc(b1-3)Gal(b1-4)GlcNAc(b1-2)Man(a1-3)[Neu5Ac(a2-3)Gal(b1-4)GlcNAc(b1-3)Gal(b1-4)GlcNAc(b1-3)Gal(b1-4)GlcNAc(b1-2)Man(a1-6)]GalNAc
# How it was run: as §1
# [41] = target: Neu5Ac(a2-3)Gal(b1-4)GlcNAc(b1-6)GalNAc
# How it was run: as §1
# [42] = target: Neu5Ac(a2-3)Gal(b1-4)GlcNAc6S
# How it was run: as §1
# [43] = target: Neu5Ac(a2-3)Gal(b1-4)[Fuc(a1-3)]GlcNAc(b1-6)[Gal(b1-3)]GalNAc
# How it was run: as §1
# [44] = target: Neu5Ac(a2-3)Gal(b1-4)[Fuc(a1-3)]GlcNAc(b1-6)[Neu5Ac(a2-3)Gal(b1-3)]GalNAc
# How it was run: as §1
# [45] = target: Neu5Ac(a2-3)[GalNAc(b1-4)]Gal(b1-4)GlcNAc(b1-3)GalNAc
# How it was run: as §1
# [46] = target: Neu5Ac(a2-6)Gal(b1-4)GlcNAc(b1-2)Man(a1-3)[GlcNAc(b1-4)][Neu5Ac(a2-6)Gal(b1-4)GlcNAc(b1-2)Man(a1-6)]Man(b1-4)GlcNAc(b1-4)GlcNAc
# How it was run: as §1
# [47] = target: Neu5Ac(a2-6)Gal(b1-4)GlcNAc(b1-3)Gal(b1-4)GlcNAc(b1-2)Man(a1-3)[Neu5Ac(a2-6)Gal(b1-4)GlcNAc(b1-3)Gal(b1-4)GlcNAc(b1-2)Man(a1-6)]GalNAc
# How it was run: as §1
# [48] = target: Neu5Ac(a2-6)Gal(b1-4)GlcNAc(b1-3)Gal(b1-4)GlcNAc(b1-3)GalNAc
# How it was run: as §1
# [49] = target: Neu5Ac(a2-6)GalNAc(b1-4)GlcNAc
# How it was run: as §1
# [50] = target: Neu5Ac(a2-8)Neu5Gc(a2-3)Gal(b1-4)GlcNAc
# How it was run: as §1
binder,measurement,setting,value
B1,glycan array binding signal (z-score),[1],-0.163
same,glycan array binding signal (z-score),[2],-0.199
same,glycan array binding signal (z-score),[3],0.201
same,glycan array binding signal (z-score),[4],3.63
same,glycan array binding signal (z-score),[5],-0.36
same,glycan array binding signal (z-score),[6],0.133
same,glycan array binding signal (z-score),[7],3.81
same,glycan array binding signal (z-score),[8],-0.252
same,glycan array binding signal (z-score),[9],4.55
same,glycan array binding signal (z-score),[10],0.883
same,glycan array binding signal (z-score),[11],1.73
same,glycan array binding signal (z-score),[12],7.57
same,glycan array binding signal (z-score),[13],-0.301
same,glycan array binding signal (z-score),[14],0.963
same,glycan array binding signal (z-score),[15],-0.316
same,glycan array binding signal (z-score),[16],6.34
same,glycan array binding signal (z-score),[17],-0.533
same,glycan array binding signal (z-score),[18],-0.258
same,glycan array binding signal (z-score),[19],-0.494
same,glycan array binding signal (z-score),[20],-0.266
same,glycan array binding signal (z-score),[21],5.64
same,glycan array binding signal (z-score),[22],3.98
same,glycan array binding signal (z-score),[23],0.41
same,glycan array binding signal (z-score),[24],-0.393
same,glycan array binding signal (z-score),[25],-0.573
same,glycan array binding signal (z-score),[26],-0.363
same,glycan array binding signal (z-score),[27],-0.027
same,glycan array binding signal (z-score),[28],-0.216
same,glycan array binding signal (z-score),[29],-0.069
same,glycan array binding signal (z-score),[30],-0.342
same,glycan array binding signal (z-score),[31],0.265
same,glycan array binding signal (z-score),[32],0.161
same,glycan array binding signal (z-score),[33],-0.358
same,glycan array binding signal (z-score),[34],-0.447
same,glycan array binding signal (z-score),[35],0.012
same,glycan array binding signal (z-score),[36],-0.233
same,glycan array binding signal (z-score),[37],-0.433
same,glycan array binding signal (z-score),[38],-0.275
same,glycan array binding signal (z-score),[39],-0.265
same,glycan array binding signal (z-score),[40],7.6
same,glycan array binding signal (z-score),[41],-0.479
same,glycan array binding signal (z-score),[42],-0.525
same,glycan array binding signal (z-score),[43],4.21
same,glycan array binding signal (z-score),[44],-0.336
same,glycan array binding signal (z-score),[45],-0.198
same,glycan array binding signal (z-score),[46],-0.152
same,glycan array binding signal (z-score),[47],10.6
same,glycan array binding signal (z-score),[48],-0.476
same,glycan array binding signal (z-score),[49],-0.163
same,glycan array binding signal (z-score),[50],5.59

# — the supplement of paper PMC8728848
